{"source": "PubChem BioAssay AID434973", "about": "(Sanford-Burnham Center for Chemical Genomics, 2010)", "note": "About 4,900 (1.5%) of roughly 330,000 compounds were called active. For the sample, actives were picked, then their nearest neighbours and some compounds at random. A number with no mark means an inactive call.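 How the source made its calls: active means inhibition above about 50% at the single test dose (limit read from the data); inactive means the rest.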"}
{"biological_target": "Sentrin-specific protease 7 (Homo sapiens) (UniProt Q9BQF6)", "assay": "blockers of human SENP7 peptidase activity – biochemical, luminescence, uHTS, primary screen (AID 434973);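 further: plate controls were DMSO with enzyme for no effect and no enzyme buffer wells for full effect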", "details": "recombinant SENP7, Z-RLRGG-aminoluciferin luminescence, 40 min; at 5 µM; active compounds read high"}
{"smiles": "Fc1ccc2nc(Nc3nc4c(s3)CCCC4)sc2c1", "inhibition": "9.46%"}
{"smiles": "Cc1ccc2cc(/C=N/Nc3ccc(C(=O)O)cc3)c(Cl)nc2c1", "inhibition": "-6.79%"}
{"smiles": "CCCCN(C(=O)C1CCC1)c1c(N)n(Cc2ccccc2)c(=O)[nH]c1=O", "inhibition": "5.98%"}
{"smiles": "CN(C)C(=O)Cn1c(=O)n(S(=O)(=O)c2ccccc2)c2ccccc21", "inhibition": "2.64%"}
{"smiles": "CCCS(=O)(=O)N1CCC(C(=O)NCCCN(C)Cc2ccccc2)CC1", "inhibition": "-8.04%"}
{"smiles": "CCn1c(NC(=O)c2nn(C)cc2Br)nc2ccccc21", "inhibition": "-3.05%"}
{"smiles": "COc1cc(SC)ccc1C(=O)Nc1nc(C)cs1", "inhibition": "101% (active)"}
{"smiles": "N/C(=N\\OC(=O)CC1CCCCC1)c1ccccc1", "inhibition": "21.8%"}
{"smiles": "CCN(C(=O)COC(=O)c1c(C)nn(-c2ccccc2)c1Cl)c1c(N)n(Cc2ccccc2)c(=O)[nH]c1=O", "inhibition": "2.84%"}
{"smiles": "Cc1ccnc(NC(=O)Cn2ccc([N+](=O)[O-])n2)c1", "inhibition": "10%"}
{"smiles": "CCc1ccc2oc(-c3ccc(N)cc3)nc2c1", "inhibition": "97.1% (active)"}
{"smiles": "Cn1c(-c2ccco2)nc2cc3ccccc3cc21", "inhibition": "98.5% (active)"}
{"smiles": "O=C(CC(NCCN1CCOCC1)C(=O)O)Nc1cccc(Cl)c1", "note": "(configuration not stated)", "inhibition": "2.14%"}
{"smiles": "Cc1ccc(CN2CCN(c3ncccn3)CC2)c(C)c1", "inhibition": "-3.53%"}
{"smiles": "Cc1c(Cl)cccc1NC(=O)NCCCN1CCCC1=O", "inhibition": "-2.59%"}
{"smiles": "Cc1ccnc(Nc2nc3ccccc3s2)n1", "inhibition": "88.5% (active)"}
{"smiles": "Clc1ccc(-c2nc3ccccn3c2CN2CCSCC2)cc1", "inhibition": "-5.08%"}
{"smiles": "COc1ccc(C(=O)Nc2ccccc2C(=O)N/N=C/c2ccc(O)c(OC)c2)cc1", "inhibition": "101% (active)"}
{"smiles": "Cc1ccc(-n2c(C)cc(C(=O)CSc3nnc4ccccn34)c2C)cc1", "inhibition": "-18.4%"}
{"smiles": "COc1ccc(CC(=O)N2N=C(C)CC2(O)C(F)(F)F)cc1", "note": "(configuration not stated)", "inhibition": "-2.12%"}
{"smiles": "CC(OC(=O)c1ccc(Cl)cc1O)C(=O)NCCC1=CCCCC1", "note": "(configuration not stated)", "inhibition": "-16.5%"}
{"smiles": "COc1ccc(SC[C@H](Cc2ccccc2)N2CCN(CCc3ccccc3)CCC2=O)cc1", "inhibition": "-3.68%"}
{"smiles": "CSCc1ccc(C(=O)Nc2cc(C)cc(C)c2)cc1", "inhibition": "75.3% (active)"}
{"smiles": "COc1ccc(NC(=O)c2sccc2SCC#N)cc1", "inhibition": "7.98%"}
{"smiles": "Cc1nn(C)cc1C(=O)c1ccccc1", "inhibition": "7.95%"}
{"smiles": "Cn1c2c(c(=O)n(C)c1=O)C1c3ccccc3OCC1C(C)(C)O2", "note": "(configuration not stated)", "inhibition": "-0.167%"}
{"smiles": "CCOc1cc(NC(=O)CCl)c(OCC)cc1NC(C)=O", "inhibition": "5.15%"}
{"smiles": "COc1cc(/C=N/NC(=O)CCc2n[nH]c(=O)[nH]c2=O)ccc1O", "inhibition": "2%"}
{"smiles": "O=C(N/N=C/c1ccc([N+](=O)[O-])cc1)C(=O)N1CCCC1", "inhibition": "-3.45%"}
{"smiles": "COc1ccc(S(=O)(=O)n2nc(C)c(S(=O)(=O)N3CCOCC3)c2C)cc1", "inhibition": "-1.04%"}
{"smiles": "Cc1c(Cl)c([N+](=O)[O-])nn1CCCC(=O)NC(C)c1ccccc1", "note": "(configuration not stated)", "inhibition": "-0.959%"}
{"smiles": "O=C(CCN1CCCCC1)N=Nc1c(O)[nH]c2ccccc12", "inhibition": "-5.94%"}
{"smiles": "O=c1oc2ccccc2cc1-c1cn(-c2ccccc2)c(=S)[nH]1", "inhibition": "99.2% (active)"}
{"smiles": "Cc1nonc1NC(=O)c1oc2ccccc2c1C", "inhibition": "-17.1%"}
{"smiles": "O=C(CN1C(=O)NC2(CCCCC2)C1=O)N1CCN(C(=O)c2cccs2)CC1", "inhibition": "-1.61%"}
{"smiles": "O=C(c1ccc2nc(N3CCOCC3)sc2c1)N1CCN(c2ccc(Cl)cc2)CC1", "inhibition": "0.5%"}
{"smiles": "CC1CCN(C(=O)C2CCN(S(=O)(=O)N3CCC4(CC3)OCCO4)CC2)CC1", "inhibition": "6.94%"}
{"smiles": "Cc1ccc(/C(N)=N/OC(=O)COc2ccc(Cl)c(C)c2)cc1", "inhibition": "-1.43%"}
{"smiles": "CCOc1ccc(N/C=C/C(=O)c2ccccc2)cc1", "inhibition": "99.3% (active)"}
{"smiles": "CCC(=NC1CC(C)(C)NC(C)(C)C1)C1=C(O)CC(C)(C)CC1=O", "inhibition": "-2.04%"}
{"smiles": "COc1ccccc1C(=O)Nc1ccc(NC(=O)c2ccco2)c(C)c1", "inhibition": "50.6% (active)"}
{"smiles": "Cc1cccc(Nc2nc(-c3ccccc3)cs2)n1", "inhibition": "92.9% (active)"}
{"smiles": "COC(=O)C1=C(C)NC(=O)/C1=C/c1ccc(CNS(=O)(=O)c2ccc(C)cc2)o1", "inhibition": "-2.86%"}
{"smiles": "CNC(=O)c1sc(NCc2ccccc2OC)nc1C", "inhibition": "6.9%"}
{"smiles": "CCN(CC)S(=O)(=O)c1ccc(N(C)Cc2ccc(C(F)(F)F)cc2)nc1", "inhibition": "-1.06%"}
{"smiles": "O=C(N[C@@H](Cc1ccccc1)C(=O)OCc1ccccc1)c1nc[nH]c1C(=O)N[C@@H](Cc1ccccc1)C(=O)OCc1ccccc1", "inhibition": "4.7%"}
{"smiles": "C/C(CC(=O)N1CCN(C=O)CC1)=N\\NC(=O)c1ccc(Br)cc1", "inhibition": "4.47%"}
{"smiles": "COc1ccc2c(CC(=O)OCC(=O)Nc3ccccc3[N+](=O)[O-])coc2c1", "inhibition": "-12%"}
{"smiles": "COc1ccc(-c2[nH]nc(-c3ccccc3)c2-c2nc3ccccc3[nH]2)cc1", "inhibition": "1.53%"}
{"smiles": "Nc1nonc1-c1noc(-c2ccc(Br)o2)n1", "inhibition": "9.66%"}
{"smiles": "COC(=O)c1nn(-c2cccc(Cl)c2)ccc1=O", "inhibition": "3.97%"}
{"smiles": "OC(CNC1CCCC1)COc1ccc(F)cc1", "note": "(configuration not stated)", "inhibition": "7.04%"}
{"smiles": "COc1ccc(OC)c2[nH]c(=O)c(CCNC(=O)C(=O)c3c[nH]c4ccccc34)cc12", "inhibition": "4.26%"}
{"smiles": "O=C(COC(=O)c1ccc2c(c1)OCCO2)NCc1ccccc1Cl", "inhibition": "-9.15%"}
{"smiles": "COc1ccc(C2c3c(C)nn(-c4ccccc4)c3NC(=O)N2c2ccccc2)cc1", "note": "(configuration not stated)", "inhibition": "3.05%"}
{"smiles": "CN(C)c1ccc(/C=C/C(=O)c2ccc(O)cc2)cc1[N+](=O)[O-]", "inhibition": "-14.8%"}
{"smiles": "CC(=O)N1c2ccc(S(=O)(=O)N3CCCC(C(=O)Nc4ccc(C)cc4C)C3)cc2CC1C", "note": "(configuration not stated)", "inhibition": "7.52%"}
{"smiles": "CCc1cc(C(=O)Nc2nnc(C3CC3)s2)sc1C", "inhibition": "-5.93%"}
{"smiles": "COc1ccccc1C(=O)Nc1ccc(C)c(S(=O)(=O)N2CCCCC2)c1", "inhibition": "-5%"}
{"smiles": "Nc1ccc(-c2nnc(-c3ccc(-c4ccccc4)cc3)o2)cc1", "inhibition": "70.3% (active)"}
{"smiles": "CN(Cc1c(F)cccc1Cl)C(=O)CNC(=O)c1ccc2c(c1)OCO2", "inhibition": "-9.22%"}
{"smiles": "COc1cc(/C=C(\\C#N)c2nc3ccccc3[nH]2)ccc1O", "inhibition": "93.7% (active)"}
{"smiles": "COC(=O)c1cccc(-n2[nH]nnc2=S)c1", "inhibition": "8.95%"}
{"smiles": "C=CCN(C(=O)Nc1ccc2c(c1)nc(C)n2C)c1ccccc1", "inhibition": "5.72%"}
{"smiles": "Cc1ccccc1C(=O)NC(=S)Nc1ccc(N2CCN(C(=O)c3ccccc3)CC2)cc1", "inhibition": "-6.96%"}
{"smiles": "COc1ccc2cc(C(=O)C3CCCN(C(=O)c4sc(C)nc4C)C3)ccc2c1", "note": "(configuration not stated)", "inhibition": "-3.44%"}
{"smiles": "CCC(C(=O)NC1CCCC1)N(C(=O)c1snc(C(N)=O)c1N)c1ccc2c(c1)OCCO2", "note": "(configuration not stated)", "inhibition": "5.07%"}
{"smiles": "Cc1nc2ccccc2c(-c2ccccc2)c1C(=O)c1ccccc1", "inhibition": "-0.427%"}
{"smiles": "Brc1ccc(-c2noc(-c3ccccc3)n2)o1", "inhibition": "88.5% (active)"}
{"smiles": "S=C(Nc1ccc2c(c1)OCO2)N1CCCC1", "inhibition": "-4.52%"}
{"smiles": "COc1ccc(OCC(O)CN(C)C(=O)C(C)Oc2ccccc2)cc1", "note": "(configuration not stated)", "inhibition": "11.8%"}
{"smiles": "C/C(=N\\NC(=S)Nc1ccc(C)cc1)c1cc2ccccc2o1", "inhibition": "-0.14%"}
{"smiles": "Cc1cccc(N(CC(=O)N=Nc2c(O)[nH]c3ccccc23)S(C)(=O)=O)c1C", "inhibition": "5.39%"}
{"smiles": "O=C(Nc1nnc(-c2ccccc2)o1)c1cccc(S(=O)(=O)N2CCOCC2)c1", "inhibition": "-5.26%"}
{"smiles": "O=[N+]([O-])c1c(NCCO)cc(Sc2nc3ccccc3s2)c2nonc12", "inhibition": "79.2% (active)"}
{"smiles": "O=C(Nc1ccccc1)c1cc2ccccc2[nH]1", "inhibition": "76% (active)"}
{"smiles": "Cc1nc2nc(COc3ccccc3)[nH]n2c(=O)c1Cc1ccccc1", "inhibition": "-6.63%"}
{"smiles": "O=c1oc2cc(O)ccc2cc1-c1ccc(F)cc1", "inhibition": "100% (active)"}
{"smiles": "Cc1cccc(-n2c(C)cc(/C=N\\NC(=O)c3cccs3)c2C)c1", "inhibition": "-3.16%"}
{"smiles": "COc1ccc(-c2csc(Nc3ccccn3)n2)cc1", "inhibition": "86.2% (active)"}
{"smiles": "COC(=O)c1ccc(NCC(=O)c2ccccc2)cc1", "inhibition": "86.1% (active)"}
{"smiles": "COc1ccc(-c2sc3ccccc3c2-c2ccc(OCCN3CCOCC3)cc2)cc1", "inhibition": "-12.1%"}
{"smiles": "Cc1cccc(/C(N)=N/OC(=O)c2ccccc2Cl)c1", "inhibition": "98.2% (active)"}
{"smiles": "O=C1C=C(c2ccnc3cc(Cl)ccc23)C[C@@H](c2ccc3c(c2)OCO3)C1", "inhibition": "2.03%"}
{"smiles": "O=C(NCCC1=CCCCC1)C1CCN(Cc2cnn(-c3ccccc3)c2-n2cccc2)CC1", "inhibition": "-3.45%"}
{"smiles": "Clc1ccc(Nc2nc(-c3cccs3)cs2)nc1", "inhibition": "11%"}
{"smiles": "CN(C)S(=O)(=O)c1cc(NC(=O)CN2C(=O)NC3(CCCc4ccccc43)C2=O)ccc1Cl", "note": "(configuration not stated)", "inhibition": "-13.5%"}
{"smiles": "CCc1noc(C)c1C(=O)Nc1nc2ccc(OC)cc2s1", "inhibition": "53.6% (active)"}
{"smiles": "CCC(=O)Nc1ccc2nn(-c3ccc(F)cc3)nc2c1", "inhibition": "81.9% (active)"}
{"smiles": "COCCN1CCn2c(nc3cc(NS(C)(=O)=O)ccc32)C1", "inhibition": "3.45%"}
{"smiles": "CN1C(=O)c2cccc3c(N)ccc(c23)C1=O", "inhibition": "-3.67%"}
{"smiles": "CCOc1ccc(N2C(=O)/C(=C/c3ccc(C)o3)N(C)C2=S)cc1", "inhibition": "6.54%"}
{"smiles": "CC1=NN(C(N)=S)C(=O)C1N=Nc1cc(Cl)ccc1Cl", "note": "(configuration not stated)", "inhibition": "-5.66%"}
{"smiles": "CCc1noc(C)c1C(=O)N1CCN(S(=O)(=O)c2cccc(C(F)(F)F)c2)CC1", "inhibition": "0.961%"}
{"smiles": "Cc1ccc2nc(/C(C#N)=C\\c3ccc(OC(=O)c4cccs4)cc3)[nH]c2c1", "inhibition": "-1.03%"}
{"smiles": "O=C(COC(=O)/C=C/c1cccs1)NC1CCCCC1", "inhibition": "6.28%"}
{"smiles": "O=C(Cc1ccc(S(=O)(=O)N2CCOCC2)s1)N1CCN(c2ccc(C(F)(F)F)cc2[N+](=O)[O-])CC1", "inhibition": "-8%"}
